HIF activator – HIF pathway transcriptional activation; hit rate 0.32% among 300,000; activation, % at 7.5 µM (by protocol); AID 1910; U2OS HRE-luciferase reporter, luminescence; normalized: DMSO 0%, desferrioxamine 100%;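 active means mean activation of at least 10% of the iron chelator positive control signal, with at least half of replicates also reaching 10%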
GalR3 antag – antagonists of human GalR3 | O60755 | HEK293 GalR3-CNG cAMP membrane potential fluorescence; galR3 body fused to GalR1 C-terminus | inhibition, % at 3 µM | hit rate 0.44% among 360,000;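 active means inhibition above the screen-wide average plus 3 SD, cut at about 13% in these data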;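 further: forskolin and galanin both at EC90 stimulate the cells; cAMP rise reported by CNG channel membrane potential dye signal; 0% = forskolin plus galanin with DMSO and 100% = forskolin alone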
Target sequence (O60755 1-299 limits assumed): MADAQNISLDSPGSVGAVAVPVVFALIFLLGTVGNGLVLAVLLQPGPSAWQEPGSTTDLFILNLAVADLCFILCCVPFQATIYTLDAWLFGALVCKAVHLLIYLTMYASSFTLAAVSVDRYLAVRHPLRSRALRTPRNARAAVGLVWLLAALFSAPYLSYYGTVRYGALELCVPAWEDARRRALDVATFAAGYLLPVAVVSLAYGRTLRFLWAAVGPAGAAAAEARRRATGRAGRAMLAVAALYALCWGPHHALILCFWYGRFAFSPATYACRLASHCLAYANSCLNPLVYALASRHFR
Hsp70 activator – Hsp70 transcriptional activation, primary screen. HeLa Hsp70 promoter luciferase reporter, luminescence; scaled: vehicle 0, proteasome-inhibitor control 100%. hit rate 0.04% among 200,000. AID 1203. activation, % at 10 µM;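 active means activation above the mean across all tested compounds plus 3 SD, cutoff set per campaign, cut at about 5.5% in these data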;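 further: 100% = MG132 at 30 µM as the positive control and 0% = DMSO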
GAA850 FXN act – activators of GAA850 frataxin (FXN) promoter; HEK293 lucGAA850 FXN promoter luciferase reporter, 24 h; percent of 10 µM SAHA response; AID 540364; activation, % at 6 µM; hit rate 0.56% among 360,000;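 active means activation above the average of all compounds screened plus 3 SD, cutoff fixed separately per campaign, cut at about 7.5% in these data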;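 further: 0% = DMSO wells and 100% = 10 µM SAHA wells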
SMARCA2 activ – increases SMARCA2 function in MMTV reporter cells. AID 652017. MG213 cells, MMTV-luciferase reporter, dexamethasone, overnight. activation, % at 9.1 µM. hit rate 1% among 370,000; in the data active means activation above about 7.8%;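 further: 0% = vehicle wells and 100% = reference activator wells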
Numbers without * were called inactive; · = not tested or not shown. The list is not random: actives were taken first. Their share in the collection is about 2.2%.

SMILES | HIF activator | GalR3 antag | Hsp70 activator | GAA850 FXN act | SMARCA2 activ
COc1ccc(C2=Nn3c(nnc3-c3ccccc3F)SC2)cc1OC1CCOC1 (stereo not given) | · | 2.9 | · | -2.7 | 7.5
Cc1c(C)n(Cc2ccc(-c3ccccc3C(=O)O)cc2)c2ccc(C(=O)N[C@@H](C)c3ccc(Br)cc3)cc12 | · | · | · | · | -0.3
CCOC(=O)c1ccc(NC(=O)Cn2nc(C)c3ccccc3c2=O)cc1 | 1.1 | -10.2 | · | 3.6 | -2.3
Cc1ccc(S(=O)(=O)c2nc(-c3ccccc3Cl)oc2N(C)C)cc1 | 55.6* | -1.9 | · | -0.9 | -2.2
COc1ccc(/C=N/Nc2nncc3ccccc23)cc1 | 0.8 | -7.3 | -0.2 | 5.6 | 8.5*
O=C(NCc1ccccc1)[C@@H]1CCCN1C(=O)[C@H]1CCCN1C(=O)C1CCCCC1 | · | -2.0 | · | · | 0.4
O=C1CNC(=O)c2c(nc3n2CCC3)N1 | -0.2 | 3.7 | -0.1 | 3.4 | 7.8*
COc1ccc(CC(NC(C)=O)C(=O)NC2CCN(C(=O)c3cccc(Cl)c3)CC2)cc1OC (stereo not given) | 127.3* | -6.8 | · | 0.2 | 1.1
Cc1ccc(C)c(C(=O)NC2CC(C)(C)NC(C)(C)C2)c1 | -0.6 | -5.0 | -0.2 | -0.6 | 3.7
O=[N+]([O-])c1cccnc1N/N=C/c1ccccc1O | 20.7* | 3.6 | -0.1 | 0.6 | 4.0
O=S(=O)(C/C(=C/CO)S(=O)(=O)c1ccccc1)c1ccccc1 | -1.5 | 4.4 | 14.7* | -16.9 | -10.3
Cc1ccc(S(=O)(=O)Nc2ccc(N3CCN(C)CC3)nc2)cc1 | -0.1 | -7.0 | -0.1 | -0.8 | 1.9
Cn1cnnc1SCC(=O)c1ccc(OC(F)F)cc1 | -0.7 | -6.1 | -0.2 | 1.6 | 3.6
O=C(Nc1ccc(Cl)cc1)NN1CC(=O)N(c2cccc(C(F)(F)F)c2)CC1=O | 29.0* | -1.7 | · | 1.2 | -3.5
CCC(=NCc1ccccc1)c1c(C(F)(F)F)[nH]n(-c2nc3ccccc3s2)c1=O | 1.3 | 1.4 | 0.0 | -3.3 | 1.9
CN[C@H]1C[C@H]2c3[nH]c4c(-c5cccc(C)c5)cccc4c3CCN2C[C@H]1[C@H](C)O | · | · | · | · | -5.6
Cc1ccc(C(=O)N/C(=C\c2ccco2)C(=O)NCc2cccnc2)cc1 | 0.1 | -4.0 | -0.4 | -0.1 | 8.0*
O=C(N/N=C/c1c(O)ccc2ccccc12)c1ccc(CO)nc1 | 33.7* | -13.0 | · | -5.6 | -3.0
COc1cccc(CNC(=O)[C@H]2CCCN2C(=O)[C@H]2CCCN2C(=O)c2ccccc2)c1 | · | -6.3 | · | · | -0.3
C[C@H](O)[C@@H]1C(=O)N2CCc3c([nH]c4cccc(-c5ccccc5)c34)[C@@H]2C[C@@H]1N(C)C(=O)c1ccco1 | · | -8.5 | · | · | -1.3
COc1ccc(Cn2nc(C(=O)O)c3ccccc3c2=O)cc1F | 1.3 | -0.1 | · | 3.7 | -1.6
OCc1ccccc1OCc1ccccc1 | · | 3.9 | · | · | -2.6
CCn1nc(NS(=O)(=O)c2ccc(NC(C)=O)cc2)c2cc3cccc(C)c3nc21 | 51.2* | -2.4 | · | 0.6 | -2.3
COc1ccccc1CNC(=O)Cc1ccc(OC)c(OC)c1 | 0.1 | -7.4 | · | -0.3 | -0.7
Cc1ccc(OCCCC(=O)Nc2nc3ccccc3[nH]2)cc1 | 2.8 | 0.7 | -0.2 | 0.8 | -0.6
SMILES | HIF activator | GalR3 antag | Hsp70 activator | GAA850 FXN act | SMARCA2 activ
CCOC(=O)N(C)[C@H]1C[C@H]2c3[nH]c4c(-c5cccc(C)c5)cccc4c3CCN2C[C@H]1[C@H](C)O | · | · | · | · | -4.6
Oc1c(CN2CCN(c3ccccn3)CC2)cc(Cl)c2cccnc12 | 6.7 | · | 0.0 | 10.2* | ·
O=C(NCCCn1ccnc1)C(=O)NCC(c1ccco1)N1CCN(c2ccc(F)cc2)CC1 (stereo not given) | 0.3 | 12.8* | -0.2 | 2.0 | -6.5
Cc1ccc(C2C(C#N)=C(N)Oc3cc4c(cc32)OCO4)cc1 (stereo not given) | 4.4 | 0.9 | 0.6 | -2.1 | -4.8
Cc1ccc(C(=O)N/C(=C/c2ccco2)C(=O)NCc2ccco2)cc1 | 0.3 | -8.4 | · | 1.2 | -0.3
COc1ccccc1C(c1nnnn1CC1CCCO1)N1CCC(C(N)=O)CC1 (stereo not given) | 14.9* | -5.3 | -0.3 | 0.8 | -3.8
C=CCN1CC(COCc2ccccc2)OCCS1(=O)=O (stereo not given) | · | -3.4 | · | · | 1.8
c1ccc(CSc2ccc(-c3ccccn3)nn2)cc1 | 10.1* | -1.1 | -0.2 | 2.2 | 0.5
CCOc1ccc(-c2c(C(=O)N/N=C/c3cccnc3)nnn2-c2nonc2N)cc1 | 24.8* | 1.3 | · | 0.0 | -1.9
Cc1c(C(=O)Oc2ccc(F)cc2)sc2ncn(Cc3cccc(F)c3)c(=O)c12 | 0.3 | -1.9 | 0.0 | 2.1 | 0.7
CCCCC(=O)NC(c1ccc(N(C)C)cc1)c1ccc2cccnc2c1O (stereo not given) | 88.6* | -3.6 | · | -6.2 | -3.6
Cc1cc(C(=O)CSc2nnnn2C)c(C)n1Cc1ccco1 | 1.7 | -3.8 | · | 3.1 | 3.5
CCC(=O)NC(c1cccs1)c1ccc2cccnc2c1O (stereo not given) | 196.1* | -3.2 | -0.3 | -9.2 | -3.6
COc1cc2c3nnc(-c4ccc(F)cc4)c-3cn(Cc3ccccc3)c2cc1OC | -1.4 | 3.9 | 0.0 | -2.5 | 18.6*
CCn1cc(C(=O)NCC(OC)OC)c(=O)c2cc(S(=O)(=O)N3CCC(C)CC3)ccc21 | 29.7* | -6.2 | · | -2.3 | -3.2
CCCc1ccc(-c2cc(C(=O)NN3CCOCC3)c3ccccc3n2)cc1 | 2.0 | -4.5 | 0.0 | 8.3* | 3.0
NS(=O)(=O)c1ccc(NN=C2CCCCC2)c([N+](=O)[O-])c1 | -0.2 | -5.3 | -0.4 | -1.8 | 7.8*
Clc1ccc(CSc2ccc(-c3ccccn3)nn2)cc1 | 23.9* | -7.0 | -0.4 | 2.3 | 1.1
COc1ccc(NC(=O)CSc2nnc(Cn3nnc4ccccc43)n2C)cc1 | · | 2.2 | 0.0 | -3.4 | -0.6
CCCC[C@H](CCCc1ccc(F)cc1)CCC(=O)N(c1ccccc1)c1ccccc1 | · | · | · | · | 0.5
Cc1cccc2nc(-c3cccc(NC(=O)Cc4ccccc4)c3)cn12 | · | -3.6 | -0.2 | 4.3 | 12.6*
CCOC(=O)c1c(S(=O)(=O)NCc2cccs2)c(C)n(C)c1C | 1.3 | -2.1 | · | 1.0 | 3.1
N/C(=N\OC(=O)C(c1ccccc1)c1ccccc1)c1cccnc1 | 72.4* | · | -0.3 | 1.7 | ·
Cc1ccccc1-c1nc(-c2ccc(NC(=O)c3ccc4c(c3)OCO4)cc2)no1 | 0.7 | -4.1 | 0.1 | -0.8 | 1.0
C=CCN1[C@@H](CC(C)C)COc2cc(N3CCSCC3)ccc2S1(=O)=O | · | · | · | · | 0.1
SMILES | HIF activator | GalR3 antag | Hsp70 activator | GAA850 FXN act | SMARCA2 activ
COc1ccc2nc(NC(=O)CSc3nccc(C)n3)sc2c1 | 39.3* | -2.3 | 0.2 | -0.4 | 0.4
COc1ccc(N/N=C/c2c(C(=O)O)ccc3ccccc23)cc1 | 50.1* | -7.5 | · | -7.3 | -2.7
O=C(NN=C1CCC(=NNC(=O)c2ccccn2)CC1)c1ccccn1 | · | -2.5 | 0.3 | 5.7 | 11.3*
COC(=O)[C@]1(C#N)CC(=O)N(C(C)C)[C@@H]1c1ccccc1 | · | · | · | · | 1.7
COc1cccc(/C=N/Nc2ncnc3scc(-c4ccccc4)c23)c1O | 104.8* | -9.0 | -0.5 | -12.0 | -0.1
CC(C)Cn1c(/C=N/Nc2nc3ccccc3[nH]2)nc2ccccc21 | 23.4* | -5.5 | -0.1 | 3.7 | -3.4
CCC(=O)n1nc(NCc2ccc(OC)c(OC)c2)nc1NCc1ccc(OC)c(OC)c1 | 226.9* | 0.3 | -0.3 | -2.9 | -1.7

Screening data from PubChem BioAssay.
